According to PubChem BioAssay (NCI):
Compounds without any hit were thinned out: in the full panel of roughly 83,000, 20% have a hit.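 Treatment: one concentration, 48 hours, 96-well format. Scoring: percent growth, with anything below 10 considered active.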 Unmarked numbers belong to inactive results. The source made the active and inactive calls.

system: SK-OV-3 ovarian; experiment: NCI-60 one-dose screen, 48 h (100 = growth as untreated, 0 = no growth, -100 = all killed); conditions: 10 µM unless noted

Structure (SMILES) | growth
COc1ccc2c(c1)CC[C@@H]1[C@@H]2CC[C@]2(C)[C@@H](O)C(=O)C[C@@H]12 | 120%
C[C@@H]1CN(c2nc3c(cc2F)c(=O)c(C(=O)O)cn3C(C)(C)C)C[C@H](C)N1 | 105%
NS(=O)(=O)c1ccc(-n2ncc3c(NC4CCCCC4)ncnc32)cc1 | 108%
CCOC(=O)C1=CCC(n2cc(C)c(=O)[nH]c2=O)O1 (centres undefined) | 109%
O=CNc1ccc2c(c1)Cc1cc([N+](=O)[O-])ccc1-2 | 12.8%
CC(=O)[C@H]1CC[C@H]2[C@@H]3C[C@H](C)C4=CC(=O)CC[C@]4(C)[C@H]3C(=O)C[C@]12C | 98%
Cc1ccc2nc(SCC(=O)Nc3ccc(-c4nc5ccccc5s4)c(Cl)c3)[nH]c2c1 | 105%
Cc1ccc(C(=O)Cc2ccccc2)c(O)c1 | 127%
ICCC(c1ccccc1)(c1ccccc1)c1ccccc1 | 74.6%
c1ccc(CN=C(NCc2ccccc2)NCc2ccccc2)cc1 | 73.5%
Oc1ccc(/C=N/Nc2nc3ccccc3s2)c(O)c1 | 8.68% (active)
O=C(CC(C(=O)c1ccccc1)N1CCN(Cc2ccccc2)CC1)c1ccccc1 (centres undefined) | 112%
CC(NC(N)=S)c1ccccc1 (centres undefined) | 99.3%
C[C@]12CCC(=O)C=C1CC[C@H]1[C@@H]3C[C@@H](O)[C@](O)(C(=O)CO)[C@@]3(C)C[C@H](O)[C@@]12F | 72.4%
O=C(Nc1ccc2c(c1)C(=O)c1ccccc1-2)c1ccccc1 | 110%
COC(=O)C1=CCC(n2cnc3c(N)ncnc32)O1 (centres undefined) | 108%
CCN(Cc1cccc(S(=O)(=O)[O-])c1)c1ccc(C(=C2C=CC(=[N+](CC)Cc3cccc(S(=O)(=O)O)c3)C=C2)c2ccccc2S(=O)(=O)O)cc1 | 102%
CC(NC(=O)Oc1cccc2ccccc12)c1ccccc1 (centres undefined) | 111%
OC(c1cc(-c2cccc(Cl)c2)nc2ccccc12)C1CCCCN1 (centres undefined) | 48.3%
O=C(Nc1ccccc1OC(=O)c1ccccc1)c1ccccc1 | 89.2%

Structure (SMILES) | growth
Cc1ccccc1NC(=O)NC(CC(N)=O)c1ccc2c(c1)nc(-c1cccc(Oc3ccc(C(C)(C)C)cc3)c1)n2CCCN1CCCCC1C (centres undefined) | 103%
O=C(C(=O)c1cc(Br)ccc1O)c1cc(Br)ccc1O | 79.6%
Fc1ccccc1C1c2ccccc2-c2nccn21 (centres undefined) | 109%
COc1cc(/C=C\C(C)=N\Nc2ccccc2)ccc1O | 121%
COc1cc(/C=N/NC(=O)c2ccc(C(F)(F)F)nc2Nc2ccc(Cl)cc2C)ccc1O | 44.3%
O=Cc1ccccc1C(=O)O | 104%
COc1cc(NC(=O)NCc2ccco2)ccc1-c1ccc(NC(=O)NCc2ccco2)cc1OC | 69.9%
COc1cccc(/C=N/Nc2nc3ccccc3s2)c1OC | 78.5%
O=C(N/N=C/c1ccc(Cl)cc1Cl)c1ccccc1Nc1cccc(C(F)(F)F)c1 | 97.4%
COc1ccc(NS(=O)(=O)N2CCCCC2)cc1 | 99.6%
O=c1c2ccccc2c2nccn2c2cc(Cl)ccc12 | 113%
COc1ccc(-c2ccc(O)c(C(=O)/C=C/c3cc(OC)c(OC)c(OC)c3)c2)cc1 | 77.6%
Cn1cnc([N+](=O)[O-])c1Sc1nc(N)nc2nc[nH]c12 | 2.59% (active)
Cc1cc(=O)oc2cc(OCCn3c(C)nn(-c4ccc(Cl)cc4)c3=O)ccc12 | 41.1%
O=C1C=CC(=O)N1c1ccccn1 | 115%
CCN(CC)c1ccc(N=C2C=CC(=O)C=C2NC(C)=O)cc1 | 86.9%
CC1CN(C2CCCCC2)C(=O)NC1=O (centres undefined) | 107%
COc1ccc2cc(C3=CC(=O)CCC3)ccc2c1 | 120%
COc1ccc(Cl)cc1Nc1nc(C(F)(F)F)ccc1C(=O)N/N=C/c1c(Cl)cccc1Cl | 49.7%
